This is a sample that favours compounds with a hit; in the whole collection about 21% have one here.
Cycloheximide cs: counter-screen hit for Shiga toxin inhibitors, cycloheximide. cell reporter, cycloheximide protein synthesis inhibition counterscreen. actives 12% (n = 300,000). AID 2314. max response, %; in the data active = max response mostly above about 13%, no sharp cut-off; inactive = mostly below about 14%; also: read at 38.3 µM for the half of the compounds with a filed dose
SARS PLP yeast: blocks SARS-CoV papain-like protease in a yeast assay; S. cerevisiae expressing SARS-CoV PLpro, growth rescue; actives 0.19% (n = 330,000); Potency, µM (titrated, usually from 32.9 µM), hits mostly activators; also: nearly all actives have a fitted effect of over 55% in size
Pf growth 48h: inhibits P. falciparum growth in the first generation, 48 h; P. falciparum luciferase growth in erythrocytes, 48 h; Potency, µM (titrated, usually from 28.7 µM), usual class: inhibitors; actives 5.9% (n = 310,000); AID 504832; active = well fitted inhibition curve with a large enough effect; inconclusive = small, poorly fitted or top-dose-only effect, or another doubt; inactive = no such curve, though single readings can be large or run the other way
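Luciferase-expressing P. falciparum in infected erythrocytes (2% hematocrit, 0.1% parasitemia final) in RPMI 1640/0.5% Albumax were exposed to compound for 48 hours at 37 C, 5% CO2; growth read as luminescence.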
Shiga inhibitor: Shiga toxin inhibition. inhibition, % at 38.7 µM. actives 9.2% (n = 290,000). Vero cells, Shiga toxin protein synthesis inhibition reporter; in the data active = inhibition mostly above about 28%, no sharp cut-off; inactive = mostly below about 43%
NS1 function inh: influenza NS1 inhibition; actives 0.4% (n = 270,000); AID 2326; Potency, µM (titrated, usually from 46.1 µM); also: actives are rising curves; nearly all actives have a fitted effect of over 50% in size
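In this qHTS, NS1 from influenza A is expressed in budding yeast, where it slows growth. Cells are switched from glucose to 2% galactose medium (pH 6.0, -URA), treated with compound, and growth recovery is read at OD600.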
Pf growth 96h: inhibits malaria parasite growth, 96 h; actives 6.9% (n = 320,000); P. falciparum luciferase reporter growth, 96 h; Potency, µM (highest dose often 28.7 µM), hits mostly inhibitors; active = well fitted inhibition curve with a large enough effect; inconclusive = small, poorly fitted or top-dose-only effect, or another doubt; inactive = no such curve, though single readings can be large or run the other way
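P. falciparum expressing integrated firefly luciferase grown in erythrocytes (2% hematocrit, 0.05% parasitemia final) with compounds for 96 hours at 37 C, 5% CO2. Growth inhibition read as loss of luminescence after adding luciferase detection reagent.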
Each line names hits and unclear results; the compound was inactive in the other large screens. Unless noted, calls follow the shape of the full dose curve.

CCC(C)c1ccccc1N1CC(C(=O)Nc2ccccc2N2CCCC2)CC1=O (stereo not given)	Pf growth 48h inconclusive, Pf growth 96h inconclusive
CC(=O)Nc1ccc(S(=O)(=O)NCCc2ccc(S(N)(=O)=O)cc2)cc1	Pf growth 96h 10.4µM (no result: Pf growth 48h)
C(=N\N1CCN(c2ccccn2)CC1)/c1ccco1	Cycloheximide cs 22, Shiga inhibitor 44, Pf growth 96h inconclusive (no result: NS1 function inh)
CCN(CC)CCn1c(N)nc2ccccc21	none
CCOC(=O)c1cn(Cc2cccc(Cl)c2)c2cc(C)nn2c1=O	Pf growth 96h inconclusive
c1ccc(-c2n[nH]c(-c3ccccn3)n2)cc1	Cycloheximide cs 24 (no result: Pf growth 96h)
CCN(CC(=O)Nc1c(F)cccc1F)C(=O)CNC(=O)C1CCCCC1	none (no result: Cycloheximide cs, Shiga inhibitor, NS1 function inh)
CCOC(=O)CSc1nc(C)c2cc(OC)ccc2n1	Cycloheximide cs 46, Shiga inhibitor 72 (no result: Pf growth 96h)
COc1ccccc1-c1nn(-c2ccccc2)cc1C(=O)NC1CC1	Pf growth 96h inconclusive (no result: Cycloheximide cs, Shiga inhibitor, NS1 function inh)
CCN1CCCC1Cn1cnc2c([nH]c3ccc(Cl)cc32)c1=O (stereo not given)	none
CCOc1ccc(-c2nc(C#N)c(N3CCOCC3)o2)cc1	Pf growth 96h inconclusive (no result: Pf growth 48h)
CCCc1cc(C(=O)NCCc2ccccc2)no1	Cycloheximide cs 53, Shiga inhibitor 87
O=C(c1cc(COc2ccc(F)cc2F)on1)N1CCCC(c2ccccc2)C1 (stereo not given)	Cycloheximide cs 19
Fc1ccc2nc(N3CCCC3)sc2c1	Cycloheximide cs 44, Shiga inhibitor 85 (no result: NS1 function inh)
CCCn1c(=O)cc(N)n(-c2ccc(OC(F)(F)F)cc2)c1=O	none
CC(OC(=O)CC1CCCCC1)C(=O)Nc1cccc(C#N)c1 (stereo not given)	Pf growth 48h inconclusive (no result: Cycloheximide cs, Shiga inhibitor, NS1 function inh)
Fc1ccc(CNc2ccc(CNc3ncn[nH]3)cc2)cc1	Cycloheximide cs 22
CCc1ccc(OCc2n[nH]c(=S)n2C(C)CCCC(C)C)cc1 (stereo not given)	Pf growth 96h inconclusive (no result: NS1 function inh)
Cc1cc(/C=N/NC(=O)C(=O)NCc2ccccn2)c(C)n1-c1ccccc1	Cycloheximide cs 28, Shiga inhibitor 46
O=C1CCC(=O)N1c1ccc(-c2nc3ccccc3s2)cc1	Cycloheximide cs 35, Shiga inhibitor 62
Cc1ccccc1Nc1nc(N)nc(CSc2nc3ccccc3s2)n1	Pf growth 96h inconclusive
CC1=C(C(=O)Nc2ccccn2)C(c2ccc(F)cc2)n2ncnc2N1 (stereo not given)	Cycloheximide cs 15
COc1ccc(S(=O)(=O)Nc2ccc(-n3cccc3)cc2)cc1	Pf growth 48h inconclusive (no result: NS1 function inh)
Cn1c(NC(=O)c2ccccc2F)c(-c2cccs2)c(=O)c2ccccc21	none
Cc1ccc(S(=O)(=O)N2CCN(c3ncnc4scc(-c5ccccc5)c34)CC2)cc1	none (no result: Cycloheximide cs, Pf growth 48h, Shiga inhibitor, NS1 function inh, Pf growth 96h)
COc1ccc(C(=O)NCCc2nnc3ccc(SCC(=O)Nc4ccccc4)nn23)cc1	Cycloheximide cs 44, Shiga inhibitor 73
CN(C)CCCNC(=S)Nc1ccc(Oc2ccccc2)cc1	Cycloheximide cs 26, Pf growth 96h inconclusive (no result: NS1 function inh)
CC(c1ccco1)N(C(=O)COc1ccc(Cl)cc1Cl)c1ccccn1 (stereo not given)	Cycloheximide cs 53.2, Shiga inhibitor 125.8 (no result: Pf growth 96h)
COc1ccc(S(=O)(=O)N2CCCCCC2)cc1C(=O)Nc1ccc(C)cn1	Pf growth 48h inconclusive (no result: Cycloheximide cs, Shiga inhibitor, NS1 function inh)
O=Cc1c(OCc2ccccc2)ccc2ccccc12	Cycloheximide cs 47, Shiga inhibitor 78
CSc1ccccc1C(=O)C1CCCN(C(=O)c2cncs2)C1 (stereo not given)	Pf growth 96h inconclusive
COc1ccc(CC(=O)NNC(=O)c2nn(Cc3ccccc3)c(=O)c3ccccc23)cc1OC	Pf growth 48h 3.3µM, Pf growth 96h inconclusive
O=C(NC(=S)N1CCOCC1)c1ccc([N+](=O)[O-])cc1	none
Cc1c(C)c2c(OCC(=O)N[C@@H](C)C(=O)O)cc3c(c2oc1=O)CCC(C)(C)O3	none

Assay outcomes (PubChem BioAssay)
